This passage reports Inhibition results from ChEMBL document CHEMBL1157539, “Thousands of chemical starting points for antimalarial lead identification” (Nature, 2010).

Each structure is given as a SMILES string.

Holding throughout (format): functional
Assay [1] deals with Plasmodium falciparum. Kind of assay: GSK_TCMDC: Inhibition of Plasmodium falciparum 3D7 in whole red blood cells, using parasite LDH activity as an index of growth. Test compounds present at 2uM.
Assay [2] concerns Plasmodium falciparum. Kind of assay: GSK_TCMDC: Inhibition of Plasmodium falciparum Dd2 in whole red blood cells, using parasite LDH activity as an index of growth. Test compounds present at 2uM.
The test system of another assay is HepG2. Kind of assay: GSK_TCMDC: Percent inhibition of human HepG2 cell line. Test compounds present at 10uM.

As for `COc1ccc(CCn2c(=N)c(C(=O)NC3CCCC3)cc3c(=O)n4ccccc4nc32)cc1`, the Inhibition in the assay with Plasmodium falciparum [1] amounted to 99%; in the assay on Plasmodium falciparum [2] it was 34%; in the assay with HepG2, 11%.

Regarding `CCC(C)(C)c1ccc(OCCCC(=O)Nc2ccc(Cl)c([N+](=O)[O-])c2)c(C(C)(C)CC)c1`, the Inhibition is on record as 92% with Plasmodium falciparum [1], 88% with Plasmodium falciparum [2] and 0% in the assay with HepG2.

As for `Cc1cc(=NN=Cc2cccc(Cl)c2)c2ccccc2[nH]1`, the values for the Inhibition in the assay with Plasmodium falciparum [1], with Plasmodium falciparum [2] and in the assay with HepG2 were 100%, 100% and 22%, respectively.

Turning to `CCCCCCNC(=O)C1Cc2c([nH]c3ccccc23)C2(CCN(CCc3ccccc3)CC2)N1` (stereo unspecified), the Inhibition in the assay with Plasmodium falciparum [1] is listed as 96%; in the assay on Plasmodium falciparum [2] it was 34%; in the assay on HepG2 it was 41%.

As to `Cc1noc(C)c1-c1ccc2c(Nc3ccccc3C(C)(C)C)c(C(=O)NCc3ccc(C(F)(F)F)cc3)cnc2c1.Cl`, the Inhibition with Plasmodium falciparum [1] worked out at 99%; in the assay on Plasmodium falciparum [2], 50%; in the assay on HepG2 it was 30%.

Regarding `CC(CO)(CO)NCc1cc2c3ccccc3c(CNC(C)(CO)CO)cc2c2ccccc12.CS(=O)(=O)O`, the Inhibition in the assay on Plasmodium falciparum [1] is reported as 96%; with Plasmodium falciparum [2], 98%; with HepG2, 40%.

Consider `Br.C=CCc1cccc(C)c1OCCCON1C(=N)N=C(N)NC1(C)C`, for which the Inhibition in the assay on Plasmodium falciparum [1] was 94%; in the assay on Plasmodium falciparum [2], 95%; in the assay with HepG2, 65%.

The Inhibition is how much of the control response was suppressed. A lower Inhibition goes with little suppression.
